# PubChem BioAssay AID651958 (The Scripps Research Institute Molecular Screening Center, 2012)
# About 2,000 (0.54%) of roughly 370,000 compounds were called active. No stated cut-off is given here; in the data, active means inhibition above about 30%; inactive means the rest. The list comes from a sample in which actives are over-represented; it also holds similar structures and randomly drawn compounds.
# System: Crimean-Congo hemorrhagic fever virus L polyprotein viral ovarian tumor (vOTU) protease domain
# Experiment: CCHFV vOTU protease inhibitors, primary screen, biochemical, Pep-AMC substrate, fluorescence (AID 651958); further: 0% = vehicle wells with enzyme and 100% = no enzyme wells
# Settings: at 11.5 µM, hits give high values
row,SMILES,inhibition
1,O=C1[C@@H](c2ccccc2)[C@@H](c2ccccc2)N1c1ccccc1,-7.47% (inactive)
2,O=C(Nc1cccc(S(=O)(=O)N2CCCCC2)c1)c1cncc(Br)c1,17.5% (inactive)
3,C=CCn1c(N)cc(=O)nc1SCC(=O)Nc1cccc2ccccc12,-1.46% (inactive)
4,O=C(CNC(c1ccccc1)c1ccccc1)Nc1ccc(F)cc1,-6.64% (inactive)
5,CCOC(=O)N1CCN(Cc2nc3cc(NC(=O)CC)ccc3n2CC)CC1,10.5% (inactive)
6,Cc1ccc(S(=O)(=O)N2[C@@H](c3ccc(Br)cc3)C(C(=O)O)=C[C@H]2CC2CCCC2)cc1,34.2% (active)
7,COc1cc(NC(=O)COC(=O)c2ccc([N+](=O)[O-])s2)cc(OC)c1OC,113% (active)
8,O=C(Nc1cccc(S(=O)(=O)N2CCCC2)c1)c1cncc(Br)c1,6.4% (inactive)
9,COC(=O)[C@@]12C[C@@H](CC(=O)NCc3cccc(C(F)(F)F)c3)C(=O)N(Cc3ccco3)C1=CCC(C)(C)C2,34.5% (active)
10,CCN(CC)C(=O)C1=C(C)N(Cc2ccc(F)cc2)C(=O)C(CC(=O)NCc2cccc3ccccc23)C1 (stereo not drawn),1.88% (inactive)
11,Cc1ccnc(NS(=O)(=O)c2ccc(NC(=O)c3ccc(S(=O)(=O)N(C)C)cc3)cc2)n1,-12.8% (inactive)
12,COc1ccc(-n2nnnc2C(c2cccc3ccccc23)N2CCC(n3c(=O)[nH]c4ccccc43)CC2)cc1 (stereo not drawn),7.58% (inactive)
13,Cc1nnc(NC(=O)Cn2c(=O)sc3ccccc32)s1,-3.29% (inactive)
14,CN1CCN(S(=O)(=O)c2cccc(C(=O)Nc3sccc3C#N)c2)CC1,-2.97% (inactive)
15,COc1ccccc1C1CC(=O)n2c(nc(-c3ccccc3)c2-c2ccccc2)S1 (stereo not drawn),-11.5% (inactive)
16,Clc1ccc(C2=CSC3=Nc4cccc5cccc(c45)N23)cc1,103% (active)
17,CCCNC(=O)c1ccc(N2CCC3(CC2)CC(c2ccc(Cl)cc2)=NO3)c([N+](=O)[O-])c1,5.33% (inactive)
18,CCOC(=O)N1CCC(NC(=O)Cc2cn(C)c3ccccc23)CC1,3.03% (inactive)
19,CCCCCCCCN1C(=O)[C@@H](CC(=O)NCc2ccc(C)o2)C[C@@]2(C(=O)OC)C1=C[C@H](C(C)(C)C)O[C@@H]2C,17.8% (inactive)
20,Cc1cc(=O)[nH]c(SCC(=O)Nc2ccc(Cl)cc2C)n1,-2.3% (inactive)
21,Cc1oc2c(c1C(=O)N1CCOCC1)C(=O)c1ccccc1C2=O,70.8% (active)
22,CCCS(=O)(=O)NC(=O)C1(C)CCCN(C(=O)c2cccs2)C1 (stereo not drawn),4.76% (inactive)

row,SMILES,inhibition
1,CN(C)N1C(N)=C(C#N)C(c2ccc(Br)cc2)C2=C1CCCC2=O (stereo not drawn),35.1% (active)
2,O=C1C(Cl)=C(Oc2ccccc2)C(=O)c2ccccc21,6.2% (inactive)
3,CN1CCN(C(=O)C2=C[C@H](c3ccc4c(c3)OCO4)C[C@H](OCc3ccc(CO)cc3)O2)CC1,-2.44% (inactive)
4,COc1ccc(S(=O)(=O)/N=C2\C=C(NS(=O)(=O)c3ccccc3)C(=O)c3ccccc32)cc1,65% (active)
5,Cc1noc(/C=C/c2ccco2)c1S(=O)(=O)N1CCC(C(=O)Nc2ccc(Cl)cn2)CC1,2.84% (inactive)
6,COc1ccc(S(=O)(=O)N(C)C[C@H]2OCc3cnnn3CCCC(=O)N([C@H](C)CO)C[C@H]2C)cc1,-4.66% (inactive)
7,Cc1cc(C)cc(NC(=S)NCCc2c[nH]c3ccccc23)c1,30.6% (active)
8,COC(=O)CN1C(=O)C2(C(C(=O)OC)=C(N)Oc3ccccc32)C2=C1CC(C)(C)CC2=O (stereo not drawn),-11.2% (inactive)
9,COC(=O)[C@]12C[C@H](CC(=O)NCc3ccccc3)C(=O)N(CCC3=CCCCC3)C1=C[C@H](C(C)C)O[C@@H]2C1CC1,23.1% (inactive)
10,CC(C)Cn1c(N)c(C(=O)NCc2cccs2)c2nc3ccccc3nc21,85.8% (active)
11,COc1cc(CN2CCCC(C(=O)c3ccc(SC)cc3)C2)cc(Cl)c1O (stereo not drawn),2.91% (inactive)
12,O=c1ccn([C@@H]2O[C@H](CNS(=O)(=O)c3cc4ccccc4s3)[C@@H](O)[C@H]2O)c(=O)[nH]1,-7.44% (inactive)
13,CC1(C)CC(=O)C(N=Nc2c(F)cccc2F)=C(O)C1,10.4% (inactive)
14,Cc1ccc(-c2ccc(/C=C(\C#N)C(N)=S)o2)c([N+](=O)[O-])c1,16.7% (inactive)
15,Cc1cccc(C)c1NC(=O)CNC(=O)c1c(C)nn(-c2ccccc2)c1C,33% (active)
16,Cc1ccc(CSc2nc3[nH]ncc3c(=O)[nH]2)cc1,-0.35% (inactive)
17,CC(=O)Nc1ccc(C(=O)NNC(=O)CCCCC(=O)NNC(=O)c2ccc(NC(C)=O)cc2)cc1,2.99% (inactive)
18,COCCCN(C(=S)Nc1c(C)cc(C)cc1C)C(C)c1ccncc1 (stereo not drawn),-6.09% (inactive)
19,Cc1ccc(S(=O)(=O)NC(C(=O)N2CCOCCOCCOCCOCC2)c2ccccc2)cc1 (stereo not drawn),-5.21% (inactive)
20,CCc1ccc2c(c1)NC(=O)C2(C)Cc1ccc(OC(F)(F)F)cc1 (stereo not drawn),31.4% (active)
21,CC(C)c1ccc(Nc2ncccc2C#N)cc1,7.01% (inactive)
22,Cc1nnc(NC(=O)Nc2ccc(Cl)c(Cl)c2)s1,43.4% (active)

row,SMILES,inhibition
1,Cc1ccc(S(=O)(=O)N(c2cccc(C)c2)C2CCS(=O)(=O)C2)cc1 (stereo not drawn),4.15% (inactive)
2,CSc1ncc(C(=O)Nc2ccc(C)cc2C)c(C)n1,-3.39% (inactive)
3,COc1ccc(C(CNC(=O)COc2ccccc2OC)N2CCCCC2)cc1 (stereo not drawn),0.37% (inactive)
4,CNc1nccc(-c2ccc(Cl)cc2)c1C#N,-58.4% (inactive)
5,O=C(NCc1ccccn1)C1CCN(S(=O)(=O)c2ccc(Br)cc2)CC1,-7.95% (inactive)
6,COc1cc(C(=O)N2CCN(C/C=C/c3ccccc3)CC2)cc(OC)c1C,11.4% (inactive)
7,CCCCOCCCNC(=O)C[C@@H]1C[C@@]2(C(=O)OCC)CCCC=C2N(CCC2=CCCCC2)C1=O,15.7% (inactive)
8,O=C(O)c1ccccc1/C=N/Nc1ccc(S(=O)(=O)Nc2ccc(Cl)cc2)cc1[N+](=O)[O-],31.2% (active)
9,COP(=O)(Sc1ccccc1)C(Cc1ccccc1)NC(=O)OCc1ccccc1 (stereo not drawn),3.36% (inactive)
10,CCN(CC(=O)Nc1ccccc1C(F)(F)F)C(=O)CSCc1c(C)noc1C,-9.14% (inactive)
11,CC1=C(C(=O)N2CCOCC2)CC(CC(=O)NCC2CCCCC2)C(=O)N1Cc1ccc(F)cc1 (stereo not drawn),14% (inactive)
12,CCOc1ccc(C2C(C#N)=C(N)N(N(C)C)C3=C2C(=O)CCC3)cc1 (stereo not drawn),16.2% (inactive)
13,Cc1ccc(-n2c(SCC(=O)Nc3cccc4ccccc34)nnc2-c2ccccn2)cc1,-2.55% (inactive)
14,Oc1ccc(N=Cc2sc3ccccc3c2Cl)cc1,97.4% (active)
15,CCCNC(=O)C1(C)CCN(C(=O)c2cc(F)ccc2C)C1 (stereo not drawn),6.2% (inactive)
16,COc1ccc(C2=Nc3cc(C)ccc3OC2)cc1,14.7% (inactive)
17,Cc1ccc(S(=O)(=O)N2CCC(=O)N([C@H](COCc3ccccc3)C(C)C)CC2)cc1,3.62% (inactive)
18,Cc1ccc2c(c1)C(c1ccccc1)N(C(=O)c1ccc(S(=O)(=O)N3CCOCC3)cc1)CC(=O)N2 (stereo not drawn),-6.16% (inactive)
19,COc1ccc2c(c1)c(=Cc1ccc(N(C)C)cc1)c1cc(-c3ccccc3)[n+](C)n12,55.6% (active)
20,COc1ccc(C(=O)N2CCCC(C(=O)c3ccccc3OC)C2)cc1OC (stereo not drawn),4.28% (inactive)
21,COCCn1c(=O)[nH]c(=O)c2cc(C(=O)c3cc(OC)ccc3O)cnc21,16.3% (inactive)
22,Cc1ccc(NC(=S)N2CCN(c3ncccn3)CC2)cc1C,2.37% (inactive)

row,SMILES,inhibition
1,CCCn1c(=O)c2ccccc2n2c(SCC(=O)/C(C#N)=C(\C)N)nnc12,-9.66% (inactive)
2,C=CCSC1=C(C#N)C(c2cc(Br)c(O)c(OC)c2)CC(=O)N1 (stereo not drawn),-4.94% (inactive)
3,CCc1ccc(/C=N/NC(=O)c2ccc(OC3CCCC3)cc2)s1,12.3% (inactive)
4,Cc1cccc(C)c1NC1=NC(=S)N(c2ccc(N(C)C)cc2)C1(C)C,27.5% (inactive)
5,CC(C)(C)OC(=O)NCCCCCNC(=O)c1[nH]cnc1C(=O)Nc1nccs1,0.59% (inactive)
6,CCc1ccc(NC(=O)CN2C(=O)COc3ccc(S(=O)(=O)N4CCCC4)cc32)cc1,-0.54% (inactive)
7,CC(C)(C)NC(=O)C(c1ccco1)N(Cc1ccc2c(c1)OCO2)C(=O)Cn1nnc2ccccc21 (stereo not drawn),5.93% (inactive)
8,CCCNC(=S)N1CCC(NC(=O)C23CC4CC(CC(C4)C2)C3)CC1,-4.34% (inactive)
9,CCCCCCN1C[C@@H](O)[C@H](n2cc(COC(=O)c3ccccc3)nn2)C[C@@H]1c1ccc(Cl)cc1,-5.93% (inactive)
10,COc1cc(OC)cc(C(=O)NCCN2CCC3(CC2)C(=O)NCN3c2ccccc2)c1,-10.2% (inactive)
11,CC(C)(C)OC(=O)NC(Cc1ccccc1)C(=O)NC(CSC1CCCCO1)C(=O)NN (stereo not drawn),-4.89% (inactive)
12,COc1ccc(CN2CCC(C)(Oc3cccc(F)c3)C2)c2ccccc12 (stereo not drawn),10% (inactive)
13,COc1cc2c(cc1OC)C(Cc1cc(OC)c(OC)cc1[N+](=O)[O-])=NCC2,40% (active)
14,COc1ccc(C(N)c2csc(NC(=O)Nc3cccc(C(F)(F)F)c3)n2)cc1 (stereo not drawn),36.4% (active)
15,COc1ccccc1CNC(=O)COC(=O)c1cccs1,0.12% (inactive)
16,CN(C)C(=O)c1ccc2c(c1)C1C3CCC(C3)C1C(c1ccccc1)N2 (stereo not drawn),5.37% (inactive)
17,O=C(NCCc1c[nH]c2ccc(Cl)cc12)c1ccc([N+](=O)[O-])cc1,-0.42% (inactive)
18,CCC(C)CCN1CCN=C1N(C)C (stereo not drawn),10.6% (inactive)
19,c1ccc(N2Cc3ccccc3-n3nncc3C2)nc1,-2.36% (inactive)
20,O=C(/C=C/c1cccs1)c1cc(Cl)ccc1OC(=O)N1CCOCC1,10.7% (inactive)
21,Cc1ccc(S(=O)(=O)N2CCC(=O)N([C@H](COCc3ccccc3)Cc3ccccc3)CC2)cc1,4.4% (inactive)
22,Cc1ccccc1CN1CCN(C(=O)c2cccc(F)c2)CC1,6.94% (inactive)
